Experimental findings from PubChem BioAssay (Tox21) are described below.

Unmarked numbers belong to inactive results. The source made the active and inactive calls. Calls follow the shape of the dose curve; as a rule, active = well fitted curve in the direction sought with a large enough effect in the repeat runs; inconclusive = weak or mixed curves; inactive = flat fitted curve, though single readings scatter.
% is scaled to controls: 0 for no effect and ±100 for the full control effect.

The test in a line: qHTS assay to test for compound auto fluorescence at 460 nm (blue) in HEK293 cell free culture (AID 720681). The following applies: cell-free medium, autofluorescence 405/460 nm (blue); series mostly up to 91.3 µM; fluorescence, % of fluorescent control: at the top concentration. From the text: U.S. Tox21 Program National Center for Advancing Translational Sciences [NCATS] NIH Chemical Genomics Center [NCGC] U.S. Environmental Protection Agency [EPA] National Institutes of Environmental Health Sciences [NIEHS] National Toxicology Program [NTP] U.S. Food and Drug Administration [FDA] Tox21 Assay Overview: Compound auto fluorescence often interferes with screening of the compound library against various biological targets and signaling pathways. Some of these compounds may have fluorophoric properties. Such properties may interfere with the assay outputs resulting in false positives and/or negatives. To decrease such complications and ensure the compound activities are relevant in terms of biological response, the Tox21 10K compound library was screened for auto fluorescence. From the fluorophores used as reporter signals in our screening assays, the auto fluorescence equivalencies of compounds against three fluorophores have been evaluated: Triamterene, Fluorescein and Rose Bengal sodium for blue, green and red fluorescence, respectively. The fluorescence intensities were measured using Excitation/Emission wavelengths at 405/460nm, 485/535nm and 540/590nm for blue, green and red labels, respectively. This assay includes the blue fluorescence data.
Tox21 Assay Protocol Summary: 5 uL of culture medium (DMEM containing 10% FBS) per well was dispensed into black wall/clear bottom 1536-well plates using a Multidrop Combi Dispenser (ThermoFisher Scientific, Waltham, MA). After 23 nL compound or DMSO vehicle was transferred into assay plate by a pintool work station (Kalypsys, San Diego, CA), fluorescence intensities in the assay plates were measured by an Envision (PerkinElmer, Shelton, CT) plate reader using three labels for measuring blue, green and red fluorescence at […] 460, 535 and 590nm respectively.
A general note: Quantitative high-throughput screening tests each substance at several concentrations.
In the case of `Cn1c(=O)c2c(ncn2CCO)n(C)c1=O`, the “fluorescence, % of fluorescent control” value was 0.25% [at 46 µM].

On to `CC(C)Cn1cnc2c1c(=O)n(C)c(=O)n2C`, for which the “fluorescence, % of fluorescent control” value is -0.146% [at 46 µM].

With `CCn1cc(C(=O)O)c(=O)c2cnc(N3CCCC3)nc21`, the fluorescence, % of fluorescent control was 0.169% [at 18.6 µM].

For the molecule `CCCCCCCCCCCCCCCCCC#N`, the “fluorescence, % of fluorescent control” value was -0.246% [at 95.7 µM].

As to `CCC[C@@H]1C[C@@H](C(=O)N[C@@H]([C@H]2O[C@H](SC)[C@H](O)[C@@H](O)[C@H]2O)[C@@H](C)O)N(C)C1`, the “fluorescence, % of fluorescent control” value was -0.155% [at 46 µM].

Turning to `O=C(O)CNC(=O)CNC(=O)CNC(=O)CSC(=O)c1ccccc1`, the “fluorescence, % of fluorescent control” value is -0.121% [at 46 µM].

`CN(C)CCN(C)CCO`: the “fluorescence, % of fluorescent control” value is -0.0345%.

`O=C(NCN1CCOCC1)c1cnccn1`: the “fluorescence, % of fluorescent control” value is 0.0269% [at 46 µM].

Consider `C[C@]12CCC(=O)C=C1CC[C@H]1[C@@H]3CC[C@](O)(C(=O)CO)[C@@]3(C)C[C@H](O)[C@@]12F`, for which the call was inactive.

For `Cc1cc(C)c(C(=O)O)c(C)c1`, the “fluorescence, % of fluorescent control” value was -0.0087%.

On to `N#Cc1cscn1`, for which the “fluorescence, % of fluorescent control” value was 0.0454%.

On to `Cc1ccnc(N)c1`, for which the “fluorescence, % of fluorescent control” value was -0.327%.

For `CCO[Si](CC)(OCC)OCC`, the “fluorescence, % of fluorescent control” value was -0.0859%.

Take `c1ccc(B(c2ccccc2)c2ccccc2)cc1`: the “fluorescence, % of fluorescent control” value was -0.0487%.

Take `CC(C)[C@H]1CC[C@H](C)C[C@@H]1O`: the “fluorescence, % of fluorescent control” value was 0.011% [at 95.7 µM].

In the case of `CCC(=O)c1c(O)cc(O)cc1O`, the “fluorescence, % of fluorescent control” value was -0.177% [at 46 µM].

For `C=C(C)[C@@H]1CC=C(C)CC1`, the “fluorescence, % of fluorescent control” value is -0.0631%.

As for `CNCCS(=O)(=O)O`, the “fluorescence, % of fluorescent control” value is 0.0608%.

`OCCN1CCOCC1`: the “fluorescence, % of fluorescent control” value was 0.0546%.

For the molecule `CC(C)OC(=O)OCOP(=O)(CO[C@H](C)Cn1cnc2c(N)ncnc21)OCOC(=O)OC(C)C`, the outcome was inactive.

As to `CC(=O)c1cc(C)oc1C`, the “fluorescence, % of fluorescent control” value was 0.0119% [at 95.7 µM].

Regarding `O=C(O)CSCC(=O)NC1CCSC1=O` (stereo not given), the “fluorescence, % of fluorescent control” value was -0.0607% [at 46 µM].

For `Cc1ccc2c(c1)C(=O)c1ccccc1C2=O`, the “fluorescence, % of fluorescent control” value was 0.0182%.

As for `CO[Si](CCCn1c(=O)n(CCC[Si](OC)(OC)OC)c(=O)n(CCC[Si](OC)(OC)OC)c1=O)(OC)OC`, the “fluorescence, % of fluorescent control” value was 0.0057%.

On to `CC1=NN(c2ccc(S(=O)(=O)O)cc2)C(=O)C1`, for which the “fluorescence, % of fluorescent control” value is -0.144%.

With `CC1=C(C(=O)O)N2C(=O)[C@@H](NC(=O)[C@H](N)c3ccccc3)[C@H]2SC1`, the “fluorescence, % of fluorescent control” value was 0.514% [at 46 µM].

On to `CCCCCC/C=C/C(=O)OC`, for which the “fluorescence, % of fluorescent control” value was -0.0285%.

As to `CCC(C)C(C)=O` (stereo not given), the “fluorescence, % of fluorescent control” value is 0.0928%.

Turning to `C=Cc1ccc(C(C)(C)C)cc1`, the “fluorescence, % of fluorescent control” value is -0.137%.

Take `CCCCC1CCC(O)CC1` (stereo not given): the “fluorescence, % of fluorescent control” value is -0.0044%.

Consider `Nc1nnnn1-c1ccccc1`, for which the “fluorescence, % of fluorescent control” value was -0.193% [at 46 µM].

Regarding `N[C@@H](Cc1ccc(O)cc1)C(=O)O`, the “fluorescence, % of fluorescent control” value is -0.0995% [at 46 µM].

As for `CN(C)CCCO[C@@H]1[C@H]2OC(C)(C)O[C@H]2O[C@@H]1C(O)CO` (stereo not given in full), the “fluorescence, % of fluorescent control” value is -0.0499% [at 46 µM].

On to `CC(C)COC(=O)c1ccccc1`, for which the “fluorescence, % of fluorescent control” value is 0.0563%.

As to `CCCCSCCCC`, the “fluorescence, % of fluorescent control” value was -0.256%.

Regarding `O=[N+]([O-])c1c(Cl)cc(Cl)cc1Cl`, the “fluorescence, % of fluorescent control” value was -0.185%.

With `CC(=O)C1C(=O)C=C(C)OC1=O` (stereo not given), the “fluorescence, % of fluorescent control” value is 0.52%.

Consider `CC(O)COC(C)(C)C` (stereo not given), for which the “fluorescence, % of fluorescent control” value is -0.159%.

Regarding `Cc1ccc(C(=O)O)cc1[N+](=O)[O-]`, the “fluorescence, % of fluorescent control” value was 0.0253%.

On to `OC[C@@H](O)C(O)[C@@H](O)CO` (stereo not given in full), for which the “fluorescence, % of fluorescent control” value is -0.0034% [at 95.7 µM].
